# Measured values reported in article PMC4336329 (PLoS ONE, 2015).
# In all, about 310,000 compounds went through this assay and about 14,000 (4.5%) showed an effect of 50% or more. Effects have a minus sign here. This excerpt belongs to a sample that is enriched for strong results.
# Molecular target: human ether-à-go-go-related gene (hERG) potassium channel (human, UniProt Q12809)
# Assay: primary screen, population patch clamp on CHO cells stably expressing hERG; higher = less effect of the substance
# 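Note: peak tail current of the secondary pulse compared with the same well before compound.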
# Chain of human ether-à-go-go-related gene (hERG) potassium channel (Q12809 whole entry, looked up): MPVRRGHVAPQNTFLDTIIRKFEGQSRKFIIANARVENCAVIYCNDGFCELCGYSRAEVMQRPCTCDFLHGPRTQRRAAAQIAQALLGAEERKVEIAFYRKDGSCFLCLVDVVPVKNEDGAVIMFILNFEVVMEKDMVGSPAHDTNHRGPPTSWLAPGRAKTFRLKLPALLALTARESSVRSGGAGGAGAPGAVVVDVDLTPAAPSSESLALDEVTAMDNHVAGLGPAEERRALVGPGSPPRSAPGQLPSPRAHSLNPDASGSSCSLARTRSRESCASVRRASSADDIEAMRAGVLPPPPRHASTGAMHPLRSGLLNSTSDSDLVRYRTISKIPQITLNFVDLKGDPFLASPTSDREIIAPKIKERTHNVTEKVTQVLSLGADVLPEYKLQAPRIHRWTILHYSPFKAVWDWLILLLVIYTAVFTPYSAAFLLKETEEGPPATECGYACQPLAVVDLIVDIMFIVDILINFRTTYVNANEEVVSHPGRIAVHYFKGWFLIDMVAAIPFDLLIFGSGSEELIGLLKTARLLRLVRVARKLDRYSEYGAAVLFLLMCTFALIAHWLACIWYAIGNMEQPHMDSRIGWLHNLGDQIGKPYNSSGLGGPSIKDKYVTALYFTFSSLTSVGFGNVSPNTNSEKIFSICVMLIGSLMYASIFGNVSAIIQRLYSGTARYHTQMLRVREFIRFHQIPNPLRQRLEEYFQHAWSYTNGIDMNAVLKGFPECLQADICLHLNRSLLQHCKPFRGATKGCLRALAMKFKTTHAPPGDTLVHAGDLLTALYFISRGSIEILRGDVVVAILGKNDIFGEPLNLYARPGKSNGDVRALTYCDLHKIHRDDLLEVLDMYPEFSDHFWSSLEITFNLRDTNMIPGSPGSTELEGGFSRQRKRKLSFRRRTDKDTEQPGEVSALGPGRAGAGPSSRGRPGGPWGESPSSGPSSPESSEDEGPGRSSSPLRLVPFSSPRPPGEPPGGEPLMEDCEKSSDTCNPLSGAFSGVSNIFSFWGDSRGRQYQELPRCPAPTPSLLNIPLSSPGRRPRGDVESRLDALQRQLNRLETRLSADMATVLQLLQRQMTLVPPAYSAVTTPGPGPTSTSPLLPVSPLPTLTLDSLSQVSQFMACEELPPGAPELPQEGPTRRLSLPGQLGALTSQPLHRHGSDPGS
row,Compound,"hERG current change (%, negative = inhibition) at 10uM"
1,N#CCC(=O)Nc1ccc(C(=O)N2CCN(c3ccccn3)CC2)cc1,18.4%
2,CCOC(=O)C1(Cc2ccccc2)CCCN(Cc2ccc(OCCO)cc2)C1 (centres unmarked),-1.04%
3,CCN(CC)S(=O)(=O)c1ccc2c3c(cccc13)C(=O)S2,-18.4%
4,COC(=O)c1ccc(CN2CCC(CO)(CCOc3ccccc3)CC2)cc1,-80.1%
5,Cc1cc(C)nc(NS(=O)(=O)c2ccc(N3Cc4ccccc4C3=O)cc2)n1,12.2%
6,Brc1ccc(-c2ccccc2)cc1,0.132%
7,Cc1ccc(S(=O)(=O)N(C)c2c(C)ccc(S(N)(=O)=O)c2C)cc1,-10.9%
8,CCOc1ccc(OCC)c(NC(=O)C2CCN(S(=O)(=O)c3cccnc3)CC2)c1,-29.9%
9,COC(=O)c1ccc(N2CCOCC2)c(F)c1,9.09%
10,Clc1ccccc1Nc1nnc(-c2ccncc2)s1,-6.07%
11,CN(N=Nc1ccc([N+](=O)[O-])cc1)c1ccccc1,15%
12,O=C(CSc1nnc(COc2ccc(Cl)cc2)n1Cc1ccco1)c1ccccc1F,13.1%
13,COc1ccccc1N(C)S(=O)(=O)c1ccc(C(=O)Nc2nccs2)cc1,-30.5%
14,COc1cccc(-c2ccc(NC(=O)C3CCCN(Cc4cnc(N(C)C)s4)C3)cc2)c1 (centres unmarked),8.97%
15,N/C(=N\O)c1ccc([N+](=O)[O-])s1,11%
16,O=[N+]([O-])c1ccc(N2CCN(c3ccc([N+](=O)[O-])cc3CO)CC2)c(CO)c1,-64.7%

row,Compound,"hERG current change (%, negative = inhibition) at 10uM"
1,CCOc1ccccc1NC(=O)Cn1c(=O)n(-c2ccccc2)c(=O)c2oc3ccccc3c21,-16.4%
2,Cc1ccc[n+](C2C(c3ccc([N+](=O)[O-])cc3)C(C#N)=C([S-])NC2(O)C2CC2)c1 (centres unmarked),0.00258%
3,Cc1ccccc1Nc1nc(N)nc(CN2CCN(c3ccccn3)CC2)n1,-66.6%
4,O=C(Nc1cccnc1Oc1ccc(Cl)cc1)c1cccc2ccccc12,3.61%
5,CCOc1ccc(CN(C)C(C)C(=O)NCc2ccccc2)cc1 (centres unmarked),-54.8%
6,O=C(CCSc1ccc(Cl)cc1)NCc1ccncc1,-32.7%
7,N=c1c(C(=O)NC2CCCC2)cc2c(=O)n3ccccc3nc2n1CCCN1CCOCC1,-78.2%
8,Cc1nc2scc(C)n2c(=O)c1S(=O)(=O)N1CCN(c2ccccc2)CC1,-26.3%
9,Brc1ccc(CN2C3=NCCCN3c3ccccc32)cc1.Cl,-74.2%
10,O=C(Nc1ccccc1N1CCN(C(=O)c2ccc(Cl)cc2)CC1)c1ccc(Br)cc1,-41.5%
11,Cc1ccc(CN2CCN(Cc3nc4c(s3)CCCC4)CC2CCO)cc1 (centres unmarked),-55.3%
12,CCn1c(SCC(=O)Nc2ccc(C(C)=O)cc2)nc2nc3c(cc2c1=O)CCCC3,-20.5%
13,CCOc1ccccc1N1CCN(C(=O)c2csc(C)c2CC)CC1,-8.41%
14,COc1cc(OC)c(N2CC34C=CC(O3)C(C(=O)O)C4C2=O)cc1Cl (centres unmarked),4.99%
15,COc1cccc(OCCNS(=O)(=O)c2cccc([N+](=O)[O-])c2)c1,-8.19%
16,CCN(CC(=O)NCc1ccc(F)cc1)C(=O)CN1CCN(c2ccccc2OC)CC1,-61.4%
